In PubChem BioAssay AID2685 (National Center for Advancing Translational Sciences (NCATS), 2010):
Among all 320,000 compounds or so, about 2,100 (0.66%) were called active. Roughly 53% stayed inconclusive and do not appear here. The call rests on the fitted dose curve; in most records, active means well fitted inhibition curve with a large enough effect in the signal ratio, with a control signal flat (not every such curve was filed as active); inconclusive means small, poorly fitted or top-dose-only effect, or effect the other way, or a change in a side signal; inactive means flat fitted curve, though single readings scatter; the % refers to the signal ratio. The entries come from a sample that favours actives as a whole.

Experiment: qHTS Assay for Lipid Storage Modulators in Drosophila S3 Cells;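 on cell number change: cells counted by Cell Tracker Red CMTPX staining in the red channel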
Conditions: BODIPY lipid droplet fluorescence, 18-24 h, cells fed with added oleic acid; cell number change: measured here: cell count max response; series mostly up to 46.1 µM
Method in brief: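 Drosophila S3 cells loaded with oleic acid (400 uM, as added) and compounds at several concentrations; lipid droplets imaged by 488-nm laser-scanning cytometry, 500–530 nm intensity and object ratio to cell channel. Percent activity normalized to 20 uM Triacsin C.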
Potency means the concentration at half of the fitted maximal effect.

Structure (SMILES)	Potency	cell number change
CC(=O)OCn1nnc2ccccc2c1=O	inactive	12.3%
CCOc1cc(/C=C2\SC(=Nc3ccc(F)cc3)N(c3ccc(F)cc3)C2=O)ccc1OCC(=O)O	inactive	-5.36%
CCOc1ccc(NC(=O)Nc2ccc(NC(C)=O)cc2)cc1	inactive	11%
O=C(c1ccc(F)c(F)c1)N1CCCc2ccccc21	inactive	4.4%
NC(=O)C(Cc1ccccc1)N1C(=O)c2ccccc2C1=O (stereo not given)	inactive	-7.43%
Cc1ccc(-c2c(C(=O)N/N=C/c3cccs3)nnn2-c2nonc2N)cc1	inactive	-27.4%
COc1ccc(OC)c(-c2cc(C(=O)N3CCN(c4ncccn4)CC3)c3ccccc3n2)c1	inactive	-4.49%
Cc1ccccc1C1C(=O)c2ccccc2C1=O	20.6 µM (active)	14.4%
Cc1c(C(=O)Nc2ccc(OC(F)(F)F)cc2)sc2nc3n(c(=O)c12)CCC3	inactive	2.69%
Cc1cc(C)cc(OCC(=O)OCC(=O)NC2CCCCCCC2)c1	inactive	-3.74%
CC(C)(C)NC(=O)NC(=O)COC(=O)Cn1c(C(F)(F)F)nc2ccccc21	5.17 µM (active)	-8.07%
CC1(C)Cc2c(c(-c3ccccc3)nc3sc4c(=O)[nH]c(=S)[nH]c4c23)CO1	inactive	
CCOc1ccc(/C=N/NC2=NCCCCC2)cc1	inactive	8.72%
Cc1[nH]c2ccccc2c1C(=O)C(=O)N1CCN(C(=O)c2ccco2)CC1	inactive	27%
CCc1nc2ccc(C(=O)NCc3ccc(C)o3)cc2nc1CC	inactive	-3.07%
CC1(C)Cc2c(sc3ncnc(NN)c23)CO1	inactive	28.8%
Cc1c(C(=O)NCCCN2CCCC2=O)oc2ccc(S(=O)(=O)N3CCOCC3)cc12	inactive	-0.135%
CC(=O)c1ccc(N2CCN(C(=O)C(=O)c3cn(CC(=O)N4CCCCCC4)c4ccccc34)CC2)cc1	16.4 µM (active)	-13.1%
Cc1ccc(S(=O)(=O)Nc2ccc(-c3ccc4nncn4n3)cc2)cc1	inactive	-22.1%
CCN(CC)CCn1c2ccccc2c2nc3ccc([N+](=O)[O-])cc3cc21	inactive	8.11%
O=C(Nc1ccc2oc(-c3cccnc3)nc2c1)c1ccc([N+](=O)[O-])o1	3.66 µM (active)	-27.4%

Structure (SMILES)	Potency	cell number change
COc1ccc(NC(=O)CN(C)C(=O)CSCc2ccc(C)cc2)cc1	10.3 µM (active)	-11%
Cc1cc2nc(NC3=NCN(CCN4CCOCC4)CN3)nc(C)c2cc1C	inactive	-6.7%
COc1ccc(N2CCN(C(=O)C3CCN(S(=O)(=O)c4ccc5c(c4)oc(=O)n5C)CC3)CC2)cc1	inactive	
COC(=O)C1=CN(c2cccc(C(F)(F)F)c2)C=C(C(=O)OC)C1c1ccc(O)c(OC)c1	inactive	-17.2%
Cc1ccccc1C(=O)Nc1ccnn1C1CCN(Cc2c(C)n(C)c3ccccc23)CC1	inactive	1.16%
COc1ccc2nc(NC(=O)CCN3C(=S)NC(C)(C)CC3C)sc2c1 (stereo not given)	inactive	
Cc1ccc(CNC(=O)c2ccc(N3CCC4(CC3)CC(c3cccc(Br)c3)=NO4)c(NC(=O)c3ccco3)c2)cc1	inactive	-15.2%
Cc1ccc(OCCSc2ncnc3sc(C)c(C)c23)cc1C	inactive	-4.8%
O=C(CCN1CCN(CCO)CC1)Nc1ccc(F)c(F)c1	6.51 µM (active)	1.67%
COc1ccccc1CNC(=O)c1ccc(C)s1	inactive	2.24%
COc1ccc(-c2cc3nc(C)c(CCC(=O)N4CCN(c5ccccn5)CC4)c(C)n3n2)c(OC)c1	inactive	-15.1%
Cc1ccc2nc3c(cc(C(=O)NCc4ccco4)c(=N)n3Cc3ccco3)c(=O)n2c1	inactive	-5.34%
O=C(NC1CC1)c1ccc(S(=O)(=O)NCC2CCCCC2)cc1	inactive	6.17%
O=C(Nc1nc2c(F)cc(F)cc2s1)C1CCN(C(=O)c2ccc(F)cc2)CC1	inactive	13.4%
CCc1cc2c(COC(=O)c3cc(S(=O)(=O)N4CCOCC4)ccc3F)cc(=O)oc2cc1O	18.4 µM (active)	-14.4%
O=C(c1ccc([N+](=O)[O-])o1)N1CCOCC1	inactive	-1.55%
O=C(/C=C/c1cccc([N+](=O)[O-])c1)c1ccc2c(c1)OCCO2	18.4 µM (active)	-6.34%
O=c1[nH]c2ccccc2nc1Cc1ccccc1	inactive	-29.6%
CCOC(=O)c1[nH]c2cc(OC)c(OC)cc2c1NC(=O)c1nonc1C	inactive	-8.79%
CC(=O)Nc1ccc(SCC(=O)c2ccc(Br)s2)cc1	inactive	5.88%
Cc1cccc(CNC(=O)c2cc(S(=O)(=O)N3CCOCC3)cn2C)c1	inactive	14.6%

Structure (SMILES)	Potency	cell number change
O=C(O)CC1S/C(=N/N=C/c2ccc(Br)cc2)N(c2ccccc2)C1=O (stereo not given)	inactive	-1.06%
CC[C@H](C)NC(=O)CCCCCn1c(=S)[nH]c2c([nH]c3ccc(OC)cc32)c1=O	inactive	-11.2%
CC(=O)Nc1cccc(C(=O)/C=C/c2ccc[nH]2)c1	inactive	9.89%
CCOCCCNC(=O)c1oc2ccc(S(=O)(=O)N3CCOCC3)cc2c1C	18.4 µM (active)	
Cc1ccc(OCCCC(=O)Nc2ccc(N3CCOCC3)cc2)c(C)c1	inactive	
CCN(CC)S(=O)(=O)c1cc(C(=O)Nc2cccnc2Cl)ccc1Cl	inactive	
O=C(CSc1nc2ccccc2[nH]1)N1c2ccccc2Sc2ccccc21	16.4 µM (active)	-14%
O=C(Nc1cccc(NC(=O)c2cccc(F)c2)n1)c1cccc(F)c1	6.51 µM (active)	
Cn1c(=O)c2sccc2n2c(CCCC(=O)NCc3ccc4c(c3)OCO4)nnc12	inactive	-24.9%
Cc1cc(-c2ccc(S(=O)(=O)N3CCN(c4ccc(F)cc4)CC3)s2)on1	inactive	5.9%
COc1ccc(-c2c(=O)n(OCc3nc4ccccc4[nH]3)c3ccccc3[n+]2[O-])cc1	inactive	2.91%
CCCS(=O)(=O)C/C(N)=N/OC(=O)c1ccccc1Cl	inactive	-2.12%
O=C1CCCN1c1ccc(C(=O)N(Cc2nnc(-c3ccccc3Cl)o2)C2CC2)cc1	inactive	-25.6%
CC(=O)c1nnn(-c2ccccc2C#N)c1C	inactive	25.6%
Cc1cccc(-c2noc(CN(C(=O)C34CC5CC(CC(C5)C3)C4)C(C)C)n2)c1	inactive	15.9%
CC(C)c1ccc(NC2CCCN(C(=O)c3ccccc3-c3ncc[nH]3)C2)cc1 (stereo not given)	inactive	-18.8%
CC[n+]1c(S(=O)(=O)[O-])ccc2ccc(C)cc21	inactive	3.16%
O=C1Cc2ccccc2C(=O)N1c1cccc(Cl)c1	inactive	10.3%
COc1ccc(C2CC3(CC(C)(C)NC(SC)=N3)Oc3cc(O)cc(C)c32)cc1 (stereo not given)	23.1 µM (active)	26.2%
